From PubChem BioAssay (NCI)
This is part of a sample that, as a whole, favours compounds with a hit. Of some 79,000 tested, about 15% had one in any assay. The source made the active and inactive calls. Cut-off read from the data, not from the text of the source: active = growth inhibition above about 70%; inactive = the rest.

How the values were obtained:
[1] = NCI Yeast Anticancer Drug Screen. Data for the rad52 strain (AID 147);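 note: 0% = growth of vehicle-treated control cultures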; settings: S. cerevisiae rad52 mutant growth inhibition, hits give high values
Outline: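 Compounds are applied to a genetically defined yeast strain lacking normal DNA damage repair, and inhibition of growth is expressed relative to cultures given vehicle only.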

[2] = NCI Yeast Anticancer Drug Screen. Data for the wt1 strain (AID 149);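 note: 0% = growth of vehicle-treated wt1 cultures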; settings: S. cerevisiae wt1 strain (SPY 50644) growth inhibition, hits give high values
Outline: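 Yeast wt1 strain exposed to compounds; growth inhibition measured relative to vehicle-treated controls.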

[3] = NCI Yeast Anticancer Drug Screen. Data for the rad50EPP+ strain (AID 151);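 note: 0% = growth of vehicle-treated control cultures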; settings: S. cerevisiae rad50 mutant strain, hits give high values
Outline: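 Compounds were applied to the rad50EPP+ yeast strain, which bears a defined DNA repair alteration, and growth inhibition was determined relative to vehicle-treated cultures.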

[4] = NCI Yeast Anticancer Drug Screen. Data for the mgt1 strain (AID 153); settings: S. cerevisiae mgt1 mutant growth inhibition, hits give high values
Outline: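 Strain: mgt1 yeast, one of a set carrying defined DNA damage repair or cell cycle control alterations. Compound-treated growth compared with vehicle.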

[5] = NCI Yeast Anticancer Drug Screen. Data for the rad50 strain (AID 155);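 note: 0% = growth of vehicle-only cultures of the same strain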; settings: S. cerevisiae rad50 strain growth inhibition, hits give high values
Outline: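 Yeast carrying a defined DNA repair defect were exposed to test compounds, and growth was compared with vehicle-treated controls to give percent inhibition.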

[6] = NCI Yeast Anticancer Drug Screen. Data for the mec2-1 strain (AID 157); settings: S. cerevisiae mec2-1 strain, hits give high values
Outline: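 Strain: mec2-1 (DNA repair/cell cycle alteration). Compound exposure, then growth measured; inhibition expressed relative to vehicle.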

[7] = NCI Yeast Anticancer Drug Screen. Data for the rad14 strain (AID 159);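 note: 0% = growth of vehicle-treated control cultures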; settings: S. cerevisiae rad14 strain growth inhibition, hits give high values
Outline: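 Yeast cells carrying a defined DNA-repair defect were exposed to compounds, and growth inhibition was calculated relative to vehicle-treated control cultures.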

[8] = NCI Yeast Anticancer Drug Screen. Data for the sgs1 mgt1 strain (AID 161);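 note: 0% = growth of cultures given vehicle only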; settings: S. cerevisiae sgs1 mgt1 strain, hits give high values
Outline: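 Genetically altered yeast, compound exposure, growth inhibition relative to vehicle.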

[9] = NCI Yeast Anticancer Drug Screen. Data for the CLN2oe strain (AID 163);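 note: 0% = growth of vehicle-only control cultures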; settings: S. cerevisiae CLN2oe strain, hits give high values
Outline: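 Growth of a genetically modified yeast strain is measured after compound exposure and compared with cultures given vehicle alone.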

[10] = NCI Yeast Anticancer Drug Screen. Data for the cln2 rad14 strain (AID 165);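 note: 0% = growth equal to vehicle treated cultures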; settings: S. cerevisiae cln2 rad14 strain, hits give high values
Outline: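 Compounds are applied to the cln2 rad14 yeast strain, and growth is then compared with that of vehicle-treated cultures to give inhibition.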

[11] = NCI Yeast Anticancer Drug Screen. Data for the bub3 strain (AID 167); settings: S. cerevisiae bub3 mutant strain, hits give high values
Outline: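 Compounds were applied to a genetically altered yeast strain carrying a cell-cycle control defect. Growth inhibition was scored against vehicle-treated controls.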

[12] = NCI Yeast Anticancer Drug Screen. Data for the wt2 strain (AID 169);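 note: 0% = growth of vehicle-treated yeast cultures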; settings: S. cerevisiae wt2 strain growth inhibition, hits give high values
Outline: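 This strain belongs to a panel of yeast strains with defined genetic alterations in DNA damage repair or cell cycle control. Compounds are applied, and growth inhibition is measured against vehicle-treated cultures.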

[13] = NCI Yeast Anticancer Drug Screen. Data for the mlh1 strain (AID 171);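 note: 0% = growth of vehicle-treated control cultures of the same strain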; settings: S. cerevisiae mlh1 strain growth inhibition, hits give high values
Outline: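 Growth of the mutant yeast strain after compound exposure, expressed as inhibition relative to vehicle-only controls.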

[14] = NCI Yeast Anticancer Drug Screen. Data for the sgs1 strain (AID 173);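 note: 0% = growth of vehicle-only control cultures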; settings: S. cerevisiae sgs1 mutant, hits give high values
Outline: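 Growth of a yeast strain bearing a defined genetic alteration is measured after compound treatment. Inhibition is expressed relative to vehicle-only controls.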

[15] = NCI Yeast Anticancer Drug Screen. Data for the mlh1 rad18 strain (AID 175); settings: S. cerevisiae mlh1 rad18 strain growth inhibition, hits give high values
Outline: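 Read-out is yeast growth inhibition, calculated against vehicle-only controls. The compound was applied to a strain engineered with DNA damage repair alterations.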

[16] = NCI Yeast Anticancer Drug Screen. Data for the rad18 strain (AID 177); settings: S. cerevisiae rad18 mutant growth inhibition, hits give high values
Outline: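 Growth of the mutant yeast strain after compound exposure, normalised to vehicle-only cultures.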

[17] = at 5.0 µM (retest, dose inferred, filed as 0.5)
[18] = at 50.0 µM (retest, dose inferred, filed as 5.0)

Measured: growth inhibition

CCCc1cc(C(=O)OCC)cc(CCC)c1O
inactive: [1]; at 1.2 µM -2% | [1]; at 3.7 µM -8% | [1]; at 11.0 µM -9% | [1]; at 33.0 µM -11% | [2]; at 1.2 µM -1% | [2]; at 3.7 µM -5% | [2]; at 11.0 µM -9% | [2]; at 33.0 µM -13% | [3]; at 1.2 µM -2% | [3]; at 3.7 µM 3% | [3]; at 11.0 µM 14% | [3]; at 33.0 µM 21% | [3]; at 100.0 µM 25% | [4]; at 1.2 µM -3% | [4]; at 3.7 µM -4% | [4]; at 11.0 µM -9% | [4]; at 33.0 µM -12% | [5]; at 1.2 µM -8% | [5]; at 3.7 µM -49% | [5]; [17] 5% | [5]; at 11.0 µM 16% | [5]; at 33.0 µM 0% | [5]; [18] 3% | [6]; at 1.2 µM -4% | [6]; at 3.7 µM -5% | [6]; [17] -47% | [6]; at 11.0 µM -13% | [6]; at 33.0 µM -12% | [6]; [18] 8% | [7]; at 1.2 µM -1% | [7]; at 3.7 µM -2% | [7]; at 11.0 µM -11% | [7]; at 33.0 µM -8% | [8]; [17] 1% | [8]; [18] 27% | [9]; at 1.2 µM -1% | [9]; at 3.7 µM -6% | [9]; at 11.0 µM -9% | [9]; at 33.0 µM -30% | [10]; [17] 2% | [10]; [18] -29% | [11]; at 1.2 µM 0% | [11]; at 3.7 µM 10% | [11]; [17] 31% | [11]; at 11.0 µM 39% | [11]; at 33.0 µM 63% | [12]; at 1.2 µM -1% | [12]; at 3.7 µM 4% | [12]; at 11.0 µM -7% | [12]; at 33.0 µM -3% | [13]; at 1.2 µM -4% | [13]; at 3.7 µM -4% | [13]; at 11.0 µM -8% | [13]; at 33.0 µM -8% | [14]; at 1.2 µM -2% | [14]; at 3.7 µM -2% | [14]; at 11.0 µM -3% | [14]; at 33.0 µM 18% | [15]; [17] 2% | [15]; [18] 7% | [16]; at 1.2 µM -6% | [16]; at 3.7 µM 0% | [16]; at 11.0 µM -5% | [16]; at 33.0 µM -1%
active: [1]; at 100.0 µM 97% | [2]; at 100.0 µM 93% | [4]; at 100.0 µM 97% | [5]; at 50.0 µM 93.1% | [5]; at 100.0 µM 98% | [6]; at 50.0 µM 96.1% | [6]; at 100.0 µM 95% | [7]; at 100.0 µM 96% | [8]; at 50.0 µM 79.3% | [9]; at 100.0 µM 96% | [10]; at 50.0 µM 93.8% | [11]; [18] 77% | [11]; at 50.0 µM 96.7% | [11]; at 100.0 µM 97% | [12]; at 100.0 µM 94% | [13]; at 100.0 µM 98% | [14]; at 100.0 µM 95% | [15]; at 50.0 µM 93.5% | [16]; at 100.0 µM 98%
